Results filed as inconclusive are left out. Where a call stands in place of a potency, no number is given. Active and inactive are the calls of the source. Unless noted, calls come from the whole dose curve; as a rule, active = well fitted curve in the direction sought with a large enough effect; inconclusive = small, poorly fitted or top-dose-only effect, or another doubt; inactive = no such curve, though single readings can be large; an effect the other way counts as inactive or inconclusive.

The record followed here is PubChem BioAssay (NCATS).

Assay [1] can be described thus: qHTS assay for measurement of the activity of small molecule inhibitors on Zika virus induced Caspase-3 activity in human iPSC derived neural progenitor cells (hNPCs) (AID 1224857). Note: nearly all actives have a fitted effect of over 65% in size. Note: potency is the fitted concentration of half-maximal effect. The procedure, abridged: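 Values are percent inhibition of virus-induced caspase-3/7 signal, scaled between uninfected cells and ZIKV-infected cells. Infection used 2 FFU/cell for 6 h after 1 h compound exposure.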

Assay [2] can be described thus: qHTS assay for measurement of the activity of small molecule inhibitors on Zika virus induced Caspase-3 activity in human astrocytoma cells (AID 1224859). The method, boiled down:
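Compound added 1 h pre-infection; ZIKV 2 FFU/cell on SNB-19 cells, 6 h, 37 C/5% CO2. Caspase-Glo 3/7 luminescence; values as % inhibition of ZIKV-induced caspase activity.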
In general terms: In qHTS, concentration-response curves come from the screen itself.

The nature of assay [3]: qHTS profiling for inhibitors of Plasmodium falciparum (3D7) proliferation (AID 743322; call rule not given here;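 note: infected erythrocytes exposed to compound for 72 h before lysis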). The settings on record: P. falciparum 3D7 proliferation; at 28.7 µM (top of the series). The procedure, abridged:
(§1)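 Erythrocytes infected with P. falciparum (0.3% parasitemia, 2.5% hematocrit) incubated with compounds 72 h at 37 C, 5% CO2. Lysis with saponin/Triton buffer containing SYBR Green I, overnight at room temperature in the dark; DNA fluorescence (485/535 nm) normalised to 0.29 uM artemisinin and DMSO.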

Assay [4] can be described thus: qHTS profiling for inhibitors of Plasmodium falciparum (DD2) proliferation (AID 743323; call rule not given here). The settings on record: lower = more inhibition; at 28.7 µM (top of the series). The procedure, abridged: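 1536-well qHTS; infected RBCs 0.3% parasitemia/2.5% Hct final; cpd 72 h 37 C 5% CO2; lysis buffer + SYBR Green I, o/n RT dark; FI 485/535; norm. to 0.29 uM artemisinin and DMSO, plate-stack corrected.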

Assay [5] can be described thus: qHTS profiling of the MIPE4 collection as inhibitors of Plasmodium falciparum (DD2) proliferation (AID 743345; call rule not given here). The settings on record: P. falciparum Dd2 in erythrocytes, SYBR Green DNA, 72 h; at 28.5 µM (top of the series). The procedure, abridged:
as §1

Assay [6] in a line: qHTS profiling of the MIPE4 collection as inhibitors of Plasmodium falciparum (HB3) proliferation (AID 743347; call rule not given here). The note with it: P. falciparum HB3 in erythrocytes, SYBR Green DNA, 72 h; at 28.5 µM (top of the series). The procedure, abridged: as §1
Assay [7] can be described thus: qHTS assay to identify small molecule inhibitors of chordoma cells - UCH-1 (AID 1259355). Note: nearly all actives have a fitted effect of over 55% in size. The method, boiled down:
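Seed 800 cells per well; incubate overnight at 37 C, 5% CO2. Add test compounds (15 concentrations), then the auranofin–topoisomerase-agent combination. Incubate 48hr, add CellTiter-Glo, wait 30min, read luminescence.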

Assay [8] is described as follows: qHTS profiling for inhibitors of Plasmodium falciparum (HB3) proliferation (AID 743324). The settings on record: Plasmodium falciparum HB3 blood-stage proliferation; at 28.7 µM (top of the series). The method, boiled down:
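P. falciparum HB3 grown in erythrocytes (0.3% parasitemia, 2.5% hematocrit final) with compound for 72 h at 37 C, 5% CO2. Parasite DNA detected by SYBR Green after saponin/triton lysis overnight; normalized to 0.29 uM artemisinin and DMSO.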

Assay [9] is described as follows: qHTS profiling of the MIPE4 collection as inhibitors of Plasmodium falciparum (3D7) proliferation (AID 743344; call rule not given here). The note with it: P. falciparum 3D7 in erythrocytes, SYBR Green DNA fluorescence, 72 h; at 28.5 µM (top of the series). From the text: Plasmodium falciparum is a virulent malarial parasite that kills 1-2 million people worldwide each year. Transmitted by mosquitoes, the sporozoite form of the parasite enters the blood stream to infect hepatocytes, where they become merozoites that infect red blood cells (erythrocytes). Within erythrocytes, merozoites begin a […] cycle of growth and division, after which the parasite is released to infect new red blood cells. Gametocytes, which form within erythrocytes as well, circulate in the bloodstream and are ingested by the mosquito, thereby completing the life cycle. To profile malarial isolates for differential chemical responses and to identify inhibitors of malarial growth, an assay that measures P. falciparum growth and replication within erythrocytes was employed. […] Because mature erythrocytes lack DNA, only Plasmodium-derived DNA is detected.
The SYBR Green viability assay was adapted from a method described previously (Plouffe et al., 2008). […] The following morning, fluorescence intensity at 485(14) nm excitation and 535(25) nm emission wavelengths was measured on an EnVision (Perkin Elmer) plate reader. Plate reads were normalized relative to the control inhibitor (0.29 uM artemisinin) and vehicle (DMSO) wells present on each plate and then corrected by an algorithm using vehicle-only control plates at the beginning and end of the compound plate stack.

Assay [10] can be described thus: qHTS profiling of the MIPE4 collection as inhibitors of Plasmodium falciparum (DD2) proliferation (Rep 2) (AID 743346; call rule not given here). The note with it: P. falciparum Dd2 in erythrocytes, SYBR Green DNA, 72 h; at 28.5 µM (top of the series). The procedure, abridged:
as §1

Turning to `Clc1ccc(N2CC3CCC(C2)N3)nn1`, the Potency entry in assay [1] is “inactive”. Further, the call in assay [2] was inactive. Take `CC(=O)NBr`: the Potency result in [1] is “inactive”. Also, the compound was classed as inactive in assay [2]. As to `CC(C)(O)[C@@H]1[C@H]2OC(=O)[C@@H]1[C@]1(O)C[C@H]3O[C@]34C(=O)O[C@H]2[C@]14C` (tested in a mixture with another compound), the Potency entry in assay [1] was “inactive”. The same measure, in the same setting: as for `CC1OC1P(=O)(O)O` (stereo unspecified), the entry is “inactive”. Take `CC(N)c1cccc(Cl)c1Cl` (stereo unspecified): the Potency entry in assay [1] is “inactive”. In addition, in [2], the result was inactive. Take `O=C1/C(=C/c2ccccc2)C[C@@]2(O)[C@H]3Cc4ccc(O)c5c4[C@@]2(CCN3CC2CC2)[C@H]1O5`: the Potency result in assay [1] is “inactive”. As to `C[N+]1(C)CCc2cc3c(cc2[C@H]1[C@@H]1OC(=O)c2c1ccc1c2OCO1)OCO3`, in assay [1], the Potency result was “inactive”. For the same compound, the outcome in [2] was inactive.

With `OC1CCCCC1N1CCC(c2ccccc2)CC1` (stereo unspecified), in assay [1], the Potency entry was “inactive”. In assay [2], the outcome was inactive. With `COC(=O)N1CCN(C(=O)Cc2ccc(Cl)c(Cl)c2)C(CN2CCCC2)C1` (stereo unspecified), in assay [1], the Potency entry was “inactive”. Moreover, the outcome in assay [2] was inactive. As for `C[C@@H]1O[C@@H](O[C@H]2C[C@@H](O)[C@]3(CO)[C@@H]4C(CC[C@]3(O)C2)[C@@]2(O)CC[C@H]([C@@H]3COC(=O)C3)[C@@]2(C)C[C@H]4O)[C@H](O)[C@H](O)[C@H]1O` (stereo partly specified), the Potency entry in [1] is “inactive”. Moreover, in [2], the outcome was inactive. As to `CCCC[N+]1(C)C2CC(OC(=O)[C@H](CO)c3ccccc3)CC1C1OC12` (stereo partly specified), the Potency entry in [1] was “inactive”. Moreover, the compound was called inactive in assay [2]. As to `NNC(N)=O`, the Potency result in assay [1] was “inactive”. For the same compound, the call in assay [2] was inactive. On to `NC(CCCCCP(=O)(O)O)C(=O)O` (stereo unspecified), for which the Potency entry in assay [1] was “inactive”. Also, the outcome in assay [2] was inactive. In the case of `NC(=O)COc1c(F)cc(SCCNS(=O)(=O)c2ccccc2)cc1F`, the Potency entry in assay [1] is “inactive”. In [2], the result was inactive. On to `O=c1ccc2[nH]cc(C3=CCNCC3)c2[nH]1`, for which the Potency result in assay [1] is “inactive”. Consider `CCCN(CCC)C1CCc2cccc(O)c2C1` (stereo unspecified), for which the Potency result in assay [1] was “inactive”. Moreover, in assay [2], the result was inactive. For `C[N+]1(C)CCC(OC(=O)C(c2ccccc2)c2ccccc2)CC1`, in assay [1], the Potency entry was “inactive”.

Regarding `Nc1cc2c(ncn2CCOCP(=O)(O)O)c(=O)[nH]1`, the Potency result in assay [1] was “inactive”. On to `C=CCN1CCC23c4c5ccc(O)c4O[C@H]2C(=O)CC[C@@]3(O)C1C5` (stereo partly specified), for which the Potency entry in assay [1] is “inactive”. For the same compound, in [2], the outcome was inactive. As for `CN1CC[C@@]2(C)c3cc(OC(=O)Nc4ccccc4)ccc3N(C)[C@@H]12`, the Potency in [1] was 10 µM (active).

On to `Nc1ncnc2c1ncn2[C@@H]1O[C@H](COP(=O)(O)CP(=O)(O)OP(=O)(O)O)C(O)[C@H]1O` (stereo partly specified), for which the Potency entry in assay [1] was “inactive”.

For the compound `CP(=O)(O)C1=CCNCC1`, the Potency entry in assay [1] is “inactive”. Also, in assay [2], the result was inactive. Regarding `O=[N+]([O-])c1cc(O)c(O)c([N+](=O)[O-])c1`, the Potency entry in assay [1] is “inactive”. In addition, in assay [2], the call was inactive. On to `[Cl-].[Cl][Pt].[NH2-].[NH2-].c1ccncc1`, for which the Potency entry in assay [1] was “inactive”. Consider `CN1C2CCC1CC(OC(c1ccccc1)c1ccccc1N)C2` (stereo unspecified), for which, in assay [1], the Potency result was “inactive”. Further, the compound was called inactive in assay [2].

Consider `CCS(=O)(=O)Nc1cccc(C(=C2CCCCC2)c2cnc[nH]2)c1`, for which the Potency result in assay [1] was “inactive”. Moreover, in [2], the call was inactive. Take `C=CCN1C[C@@H](C)N([C@H](c2ccc(C(=O)N(CC)CC)cc2)c2cccc(OC)c2)C[C@@H]1C`: in [1], the Potency result was “inactive”. In addition, the outcome in assay [2] was inactive. Consider `CCCN(CCC)CCc1ccc(O)c(O)c1`, for which the Potency result in assay [1] is “inactive”. For the same compound, the compound was classed as inactive in assay [2]. For `CC(C)NP(=O)(NC(C)C)OP(=O)(NC(C)C)NC(C)C`, the Potency result in assay [1] was “inactive”. Besides, the compound was called inactive in assay [2]. Regarding `CC(N)Cc1c[nH]c2ccc(OCc3cccs3)cc12` (stereo unspecified), the Potency entry in assay [1] was “inactive”. The result in [2] was inactive. Turning to `C[N+](C)(C)CC#CCN1CCCC1=O`, the Potency entry in assay [1] was “inactive”. The call in [2] was inactive. Consider `CCCN1CCc2cccc3c2[C@H]1Cc1ccc(O)c(O)c1-3`, for which the Potency result in assay [1] is “inactive”. Further, in [2], the outcome was inactive.

`NNC(=O)c1ccc(O)cc1`: in [1], the Potency result was “inactive”. In addition, the call in assay [2] was inactive. On to `O=C(NC1CN2CCC1CC2)c1cc2ccoc2cn1` (stereo unspecified), for which the Potency result in assay [1] was “inactive”. As to `C[C@H]1C2Cc3ccc(O)cc3[C@@]1(C)CCN2CC1CC1`, the Potency entry in assay [1] is “inactive”.

Take `CCOC(=O)c1ncn2c1[C@@H]1CCCN1C(=O)c1cc(OC)ccc1-2`: in [1], the Potency result was “inactive”. In addition, in [2], the call was inactive. With `CN1CCC[C@@H]1Cc1c[nH]c2ccc(Nc3ncccc3[N+](=O)[O-])cc12`, the Potency result in [1] was “inactive”.

In the case of `CN1CCC(c2c[nH]c3ccc(O)cc23)CC1`, the Potency result in assay [1] was “inactive”. Moreover, the outcome in [2] was inactive.

As for `CCCN1CCC[C@@H](c2cccc(O)c2)C1`, the Potency entry in assay [1] was “inactive”. Besides, the compound was classed as inactive in assay [2].

As to `C[C@H](N)CN1CCc2ccc(Br)cc21`, the remaining parasite growth % (stronger effect = lower value) in [3] worked out at 99.2%. Also, the activity, percent of control in assay [4] was 24.2%. For `C[N+]1(C)[C@@H]2CC(OC(=O)[C@H](CO)c3ccccc3)C[C@H]1[C@H]1O[C@@H]12` (stereo partly specified), the parasite growth remaining, % of DMSO control (lower = more inhibition) in [5] worked out at 91.7%. Further, the growth, % of control in assay [6] was found to be 86.8%. For the compound `O=P(O)(O)C(Cl)(Cl)P(=O)(O)O`, in assay [7], the Potency entry is “inactive”. As for `NC(Cc1ccc(N(CCCl)CCCl)cc1)C(=O)O` (stereo unspecified), the remaining parasite growth % (stronger effect = lower value) in assay [3] worked out at 34.1%. Further, the activity, percent of control in assay [4] was 18.8%. In assay [8], the remaining proliferation (% of control), lower = more inhibition amounted to 9.39%. Regarding `CC(=O)c1c(O)c(C)c(O)c(Cc2c(O)c3c(c(C(=O)/C=C/c4ccccc4)c2O)OC(C)(C)C=C3)c1O`, the remaining parasite growth % (stronger effect = lower value) in [3] was -0.946%. Further, the activity, percent of control in [4] was -0.827%. For the same compound, in assay [8], the remaining proliferation (% of control), lower = more inhibition was -2.57%. Turning to `Oc1ccc2c3c1O[C@H]1c4[nH]c5ccccc5c4C[C@@]4(O)C(C2)N(CC2CC2)CCC314` (stereo partly specified), the parasite growth, % of DMSO control in assay [9] was found to be 5.78%. For the same compound, the parasite growth remaining, % of DMSO control (lower = more inhibition) in assay [5] was found to be 28.3%. In [10], this compound displayed a parasite growth, % of control (lower = inhibition) of 12.6%. In assay [6], the growth, % of control was 5.24%.
